# Screens: PubChem BioAssay, National Center for Advancing Translational Sciences (NCATS)
# This is a sample that favours compounds with a hit; in the whole collection about 18% have one here.
# RORg inh = inhibitors of mouse ROR gamma transcriptional activity. Potency, µM (titrated, usually from 53.6 µM), without a hit: at the top dose activity change, negative = inhibition, actives largely listed as inhibitors. 310,000 tested, 5.4% active. P51450. Drosophila S2 Gal4-RORgamma UAS-luciferase reporter, 20 h; note: potency is the fitted concentration of half-maximal effect; nearly all actives have a fitted effect of over 60% in size
# Target sequence (P51450 whole entry, looked up, the tested form may be a part): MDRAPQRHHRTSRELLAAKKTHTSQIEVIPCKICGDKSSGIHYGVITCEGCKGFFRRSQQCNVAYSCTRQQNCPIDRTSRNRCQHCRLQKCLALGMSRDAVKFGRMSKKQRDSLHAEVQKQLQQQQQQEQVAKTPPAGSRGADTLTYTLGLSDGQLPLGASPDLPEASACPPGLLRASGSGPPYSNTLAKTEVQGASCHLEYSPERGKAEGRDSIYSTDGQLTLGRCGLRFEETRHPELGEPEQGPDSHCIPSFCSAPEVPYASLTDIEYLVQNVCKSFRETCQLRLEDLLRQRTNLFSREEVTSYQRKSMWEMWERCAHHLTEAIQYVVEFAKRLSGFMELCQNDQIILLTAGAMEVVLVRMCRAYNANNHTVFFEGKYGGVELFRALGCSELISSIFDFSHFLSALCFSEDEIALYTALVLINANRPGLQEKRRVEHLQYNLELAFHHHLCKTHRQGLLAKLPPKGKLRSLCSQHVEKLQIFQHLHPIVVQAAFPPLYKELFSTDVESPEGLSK
#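 Stably transfected Drosophila Schneider cells are the test system, with ROR gamma fused to Gal4 and luciferase under UAS control; luminescence is read after 20 hr of 700 uM copper sulfate induction at ambient temperature.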
# LDHA inh = LDHA (human) enzyme inhibition; P00338; purified LDHA, NADH/diaphorase-resazurin fluorescence; active compounds read low; activity change, % (values are at about 110 or 230 µM); 480,000 tested, 0.15% active; AID 1347041; in the data active = activity change below about -30%; inconclusive = mostly about -25% to -30%;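 note: plate controls were DMSO wells for no effect and wells without enzyme for full effect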
#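 LDH5 2 nM; NADH 0.06 mM, pyruvate 0.2 mM; 200 mM Tris pH 7.4, EDTA, Tween-20; 5 min RT. Detection: diaphorase 0.133 mg/mL + resazurin 37 µM, fluorescence ex540/em590 at 0 and 20 min; normalized to enzyme-free and DMSO wells.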
# VP16 counter = Gal4-VP16 reporter inhibition counter-screen | 310,000 tested, 3.5% active | Drosophila S2 Gal4-VP16 UAS-luciferase, luminescence, 20 h | Potency, µM (highest dose often 53.6 µM), for inactives: top-dose activity, negative = inhibition, actives largely listed as inhibitors;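 note: Gal4-VP16 expression switched on by copper sulfate through the metallothionein promoter; potency is the fitted concentration of half-maximal effect; nearly all actives have a fitted effect of over 50% in size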
# TDP1 cell noCPT = qHTS for Inhibitors of human tyrosyl-DNA phosphodiesterase 1 (TDP1): qHTS in cells in absence of CPT. Potency, µM (series often up to 46.2 µM), without a hit: at the highest dose activity change, negative = growth inhibition, hits mostly inhibitors. 420,000 tested, 15% active. AID 686978, 2013. DT40 Tdp1-/- hTDP1 cells, no CPT, ATP luminescence, 48 h; note: potency is the fitted concentration of half-maximal effect; nearly all actives have a fitted effect of over 55% in size
#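 Camptothecin absent (DMSO only). Human TDP1-complemented DT40 knockout cells, 400 cells/well, 37 °C for minimum 48 hr; ATP measured via CellTiter-Glo, 30 min dark incubation, luminescence.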
# IL-1B inflam inh = blocks inflammasome-driven IL-1 beta release. 360,000 tested, 4.7% active. activity change, % at 57.5 µM. THP-1 LPS/ATP IL-1B secretion, AlphaLISA, 16 h; active compounds read low; in the data active = activity change below about -50%; inconclusive = mostly about -30% to -49%
#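 THP-1 cells pretreated 1 hr with compounds (up to 57.5 uM final), then stimulated with LPS (250 ng/mL final) plus ATP (1.25 mM final); secreted IL-1B measured by AlphaLISA after 16 hr, decreased signal indicating inhibition.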
# DT40 TDP1 CPT = DT40-hTDP1 cell growth loss with CPT. chicken DT40 Tdp1-/-;hTDP1 cells + 20 nM CPT, ATP luminescence, 48 h. Potency, µM (doses to about 46.2 µM), inactives show at the top dose activity change, negative = growth inhibition, most hits filed as inhibitors. 420,000 tested, 12% active; note: potency is the fitted concentration of half-maximal effect; nearly all actives have a fitted effect of over 55% in size
#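 Chicken DT40 Tdp1-/- cells complemented with human TDP1, 400 cells/well, exposed to compounds plus 20 nM camptothecin for at least 48 h at 37 C; viability read as ATP content by CellTiter-Glo luminescence.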
# * hit, by the source's call; ? = inconclusive; . = no result given; [ ] = dose if it differs, or a comment. Unless noted, calls come from the whole dose curve; as a rule, active = well fitted curve in the direction sought with a large enough effect; inconclusive = small, poorly fitted or top-dose-only effect, or another doubt; inactive = no such curve, though single readings can be large; an effect the other way counts as inactive or inconclusive. Unless noted, % is set by controls: 0 for no effect and ±100 for the full control effect.
SMILES,RORg inh,LDHA inh,VP16 counter,TDP1 cell noCPT,IL-1B inflam inh,DT40 TDP1 CPT
Oc1ccc(Br)cc1-c1ccnn1-c1ccccc1,7%,-3,1%,10µM*,-1,21µM*
CCC1c2ccsc2CCN1C(=O)/C=C/c1ccccc1 (stereo unspecified),.,-22,.,.,.,.
O=C(NCC(F)(F)F)C1CCN(C(=O)/C=C/c2ccccc2)CC1,.,11,.,.,.,.
Cc1ccc2nc(SCC(=O)N3CCC4(CC3)CC4C(=O)Nc3ccc(F)c(F)c3)[nH]c2c1 (stereo unspecified),.,.,.,23µM*,.,?
O=S1(=O)[C@H]2C[C@H](CO)O[C@@]2(CO)CN1Cc1ccc(-c2cccc(Cl)c2)cc1,.,3,.,?,-6,21µM*
CCOc1ccccc1NC(=O)C1CCN(S(=O)(=O)c2ccc3c(c2)CC(C)N3C(C)=O)CC1 (stereo unspecified),.,-3,.,?,.,?
Cc1cc2nc(-c3ccc[nH]c3=O)[nH]c2cc1C,7.9µM*,-11,6.3µM*,10µM*,-14,7.3µM*
COCCc1ccc(OC2(C)CCN(Cc3ccc(OC)c4ccccc34)C2)cc1 (stereo unspecified),.,-1,.,16µM*,11,?
CCOc1cccc(C2CC(=O)Nc3cc4c(cc32)OCCO4)c1 (stereo unspecified),.,-7,.,5.8µM*,.,5.2µM*
COC(=O)C1(C(=O)OC)CCCCN(S(=O)(=O)c2ccc(C)cc2)CCC1,.,-8,.,21µM*,3,?
CC(=O)c1cccc(NC(=O)CC(c2ccc(C)cc2)N2Cc3ccccc3C2=O)c1 (stereo unspecified),.,-1,.,16µM*,.,?
O=C(COc1ccc(-c2nnc(Nc3ccccc3)c3ccccc23)cc1)N1CCCCC1,.,8,.,.,.,.
CCOC(=O)c1c(NC(=O)COC(=O)c2cccnc2OCC)sc(C(=O)N(CC)CC)c1C,.,-2,.,18µM*,-60*,?
COc1ccc(NC(=O)CC2C(=O)N(c3ccccc3)C(=O)N2CCc2sccc2C)cc1 (stereo unspecified),.,-2,.,16µM*,.,?
COCCNC(=O)COC(=O)c1cc(-c2ccc(Cl)s2)nc2ccccc12,.,-7,.,.,.,.
COc1cccc(-n2ccnc2SCC(=O)Nc2ccccc2F)c1,?,-4,-4%,-29%,-70*,0%
N#Cc1ccc(NC(=O)N2CCN(c3ncccc3Cl)CC2)cc1,.,-17,.,.,.,.
O=C(Cc1ccc(Br)cc1)NC1=NCCS1,.,2,.,.,.,.
O=C(NC(=O)c1cccc(F)c1)Nc1ccc(-c2cc(C(F)(F)F)nn2-c2ccccc2)cc1,.,-2,.,-23%,.,-23%
O=[N+]([O-])c1ccc(N/N=C/c2ccccc2Br)cc1,.,7,.,.,.,.
COc1ccc2scc(N3CCN(Cc4ccccc4)CC3)c(=O)c2c1,.,3,.,.,.,.
COc1ccc(C)cc1-n1c(SCC(=O)Nc2cc(C)on2)nc2ccccc2c1=O,-19%,-6,1%[10 µM],13µM*,10,10µM*
O=C(NCCSCc1ccsc1)C1CCC1,.,-4,.,.,.,.
N#CC(C#N)=C1C=C2C=C(N3CCCCC3)CCC2CC1 (stereo unspecified),30%,0,-1%,21µM*,-6,26µM*
CCN(CC)S(=O)(=O)c1cccc(NC(=O)COC(=O)c2nn(C)c(=O)c3ccccc23)c1,.,1,.,.,.,.
SMILES,RORg inh,LDHA inh,VP16 counter,TDP1 cell noCPT,IL-1B inflam inh,DT40 TDP1 CPT
COc1ccc(C(=O)Nn2c(SCC(=O)NC3CCCC3)nc3ccccc3c2=O)cc1,?,-2,?,-10%,-20,-4%
COc1ccc2c(C)c(CCC(=O)NCCCO)c(=O)oc2c1,.,-4,.,.,.,.
O=C(CSc1c2c(nc3ccccc13)CCCC2)NCc1ccco1,2%,1,-2%,20%,5,0%
Cc1ccn2c(-c3csc(NCc4ccco4)n3)c(C)nc2c1,13µM*,9,?,18µM*,-20,15µM*
CCOc1ccccc1C(=O)NCc1nc2cccnc2n1Cc1ccc(C)cc1,.,-7,.,16µM*,.,18µM*
CCSc1nc(NCCN(C)C)c2c3c(sc2n1)COC(C)(CC)C3 (stereo unspecified),5%,-11,1%,?,?,21µM*
Cc1nn(-c2ccc(N3CCCCC3)nn2)c(C)c1CCC(=O)NCc1ccccc1,.,-1,.,?,.,?
CC(=O)c1ccccc1NC(=O)Cn1cnc2cc(Cl)ccc2c1=O,.,-14,.,.,.,.
O=C(Nc1ccccc1)N1CCCC1c1ccc(Cl)cc1 (stereo unspecified),.,1,.,.,.,.
COc1ccc(-c2nc3ccc(Cl)cn3c2Cc2ccc(C)cc2)cc1OC,.,-2,.,?,-16,?
O=C(COc1ccccc1)Nc1ccc2nc(SCC(=O)N3CCOCC3)sc2c1,.,-3,.,15µM*,.,18µM*
O=C(NN=Cc1cccc([N+](=O)[O-])c1)c1cc(-c2cccnc2)nc2ccccc12,.,-5,.,?,12,?
O=C(CCc1nnc(Cc2ccc(-c3ccccc3)cc2)o1)NCCc1cccnc1,6%,-9,-17%,18µM*,0,?
Cc1ccoc1C(=O)N1CCCC(CCC(=O)N2CCN(c3ccccn3)CC2)C1 (stereo unspecified),-3%,-1,-20%,23µM*,-23,?
O=C(O)C(=Cc1cccc([N+](=O)[O-])c1)c1ccccc1,.,-10,.,?,9,?
CC(NC(=O)c1ccccc1I)C1CC2CCC1C2 (stereo unspecified),.,14,.,.,.,.
O=C(CCCCCCCCC(=O)N1CCCCC1)N1CCCCC1,.,-1,.,?,27,?
NS(=O)(=O)c1ccc(CNC(=O)c2cc(-c3ccccc3)nc3ccccc23)cc1,17%,0,-11%,-18%,5,-5%
CCc1ccc(-c2csc(-c3nc(-c4ccc(C)cc4)c(C)s3)n2)cc1,.,3,.,.,.,.
CCCc1nc2ccccc2c(C(=O)OCC(N)=O)c1CC,.,-7,.,.,.,.
c1ccc(CN=C(NCc2ccccc2)NCc2ccccc2)cc1,.,3,.,2.9µM*,-80*,2.3µM*
